Source: PubChem BioAssay (NCATS)
“And” between values parts separate entries of the source, which are not always exact repeats. Identical values can stand only once. Inconclusive results are not listed. A number with no mark means an inactive call. The source made the active and inactive calls. Calls come from the whole dose curve; as a rule, active = well fitted inhibition curve with a large enough effect; inconclusive = small, poorly fitted or top-dose-only effect; inactive = flat fitted curve, though single readings scatter.

Each compound was assayed on HEK293 (assay: Cytotoxic Profiling of Annotated Libraries Using Quantitative High-Throughput Screening (AID 1296008; note: nearly all actives have a fitted effect of over 60% in size)). Conditions: Five cell lines viability, CellTiter-Glo ATP luminescence, 48-72 h; max response: stronger effect = lower value.
Procedure, shortened: (§1)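 Cells exposed to compounds for 48 or 72 hr at 37 degrees Celsius. Viability read as ATP-coupled luminescence with CellTiter-Glo after 10 min at room temperature.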
% is set by controls: 0 for no effect and ±100 for the full control effect.

Row | Structure (SMILES) | outcome | max response
1 | Nc1ccccc1 | inactive | –
2 | CC(C)N(CCC(C(N)=O)(c1ccccc1)c1ccccn1)C(C)C (configuration not stated) | – | -72.3%
3 | C=C(C)[C@H]1CN[C@H](C(=O)O)[C@H]1CC(=O)O | – | 0.123%
4 | CN1C(=O)CCS(=O)(=O)C1c1ccc(Cl)cc1 (configuration not stated) | inactive | -9.62%
5 | CNC(C)(C)Cc1ccccc1 | – | -3.64%
6 | CC1(C)C(C=C(Cl)Cl)C1C(=O)OC(C#N)c1cccc(Oc2ccccc2)c1 (configuration not stated) | – | 2.42%
7 | O=C1c2ccccc2C(=O)c2ccccc21 | inactive | –
8 | O=C1c2ccccc2C(=O)C1C(=O)C(c1ccccc1)c1ccccc1 | inactive | –
9 | C[C@]12CC[C@@H]3c4ccc(OC(=O)N(CCCl)CCCl)cc4CC[C@H]3[C@@H]1CC[C@@H]2OP(=O)(O)O | – | -12.2%
10 | COC(=O)[C@@H](N)CCCN/C(N)=N/[N+](=O)[O-] | inactive | –
11 | CCC1(c2ccc(N)cc2)CCC(=O)NC1=O (configuration not stated) | inactive | 4.46%
12 | O=C(O)CCCc1ccc(N(CCCl)CCCl)cc1 | – | -24.7%
13 | NNc1ccccc1 | – | 3.08%
14 | CCc1cc2c(s1)-n1c(C)nnc1CN=C2c1ccccc1Cl | – | -15.5%
15 | NC(=O)c1cc([N+](=O)[O-])cc([N+](=O)[O-])c1 | – | -2.7%
16 | COP(=S)(OC)Oc1cc(Cl)c(Cl)cc1Cl | – | 1.74%
17 | c1ccc(CN2CCNCC2)cc1 | – | -21.3%
18 | C[N+]1(CCF)[C@@H]2CC[C@H]1CC(OC(=O)C(O)(c1ccccc1)c1ccccc1)C2 (some centres not stated) | – | -5.81%

Row | Structure (SMILES) | outcome | max response
19 | CCN(CCO)CCn1c(Cc2ccccc2)nc2c1c(=O)n(C)c(=O)n2C | – | -6.17%
20 | O=C(O)/C=C\C(=O)O | – | -3.36%
21 | CC(C)(C)NCC(O)c1cc(Cl)c(N)c(C(F)(F)F)c1 (configuration not stated) | inactive | –
22 | O=C1OC(c2ccc(O)c(S(=O)(=O)O)c2)(c2ccc(O)c(S(=O)(=O)O)c2)c2c(Br)c(Br)c(Br)c(Br)c21 | inactive | –
23 | C=CCN1C[C@H](C)N([C@H](c2ccc(C(=O)N(CC)CC)cc2)c2cccc(OC)c2)C[C@H]1C | – | -3.98% and -24.1%
24 | CCCCCCCCCC(=O)O[C@H]1CC[C@H]2[C@@H]3CCC4=CC(=O)CC[C@@H]4[C@H]3CC[C@]12C | – | -2.03%
25 | CCCCCN(C)CCC(O)(P(=O)(O)O)P(=O)(O)O | – | -18.4%
26 | CC(NC(C)(C)C)C(=O)c1cccc(Cl)c1 (configuration not stated) | inactive | -3.26% and -3.1%
27 | O=c1[nH]oc2c1CCNC2 | – | -2.62%
28 | CC(=O)OCC1=C(C(=O)O)N2C(=O)[C@@H](N)[C@H]2SC1 | – | 0.778% and -3.29%
29 | O=P1(N(CCCl)CCCl)NCCCO1 (configuration not stated) | – | -27.8% and -15.3%
30 | COc1ccc2c3c1O[C@H]1[C@H](O)CC[C@H]4[C@@H](C2)N(C)CC[C@@]341 | – | -4.59%
31 | CN1CC[C@]23c4c5ccc(O)c4O[C@H]2[C@@H](O)CC[C@H]3[C@H]1C5 | – | -12.9%
32 | COc1cc(OC)c(OC)cc1C=O | inactive | -6.96%
33 | Oc1ccc(Cl)cc1 | inactive | –
34 | CC(C)c1cccc(C(C)C)c1O | inactive | -6.49%
35 | CNCC(=O)c1ccc(O)c(O)c1 | – | 3.33%
36 | CCOC(=O)CC(SP(=S)(OC)OC)C(=O)OCC (configuration not stated) | inactive | –

These compounds were tested on HaCat in the same assay as above. Conditions: Five cell lines viability, CellTiter-Glo ATP luminescence, 48-72 h; max response: stronger effect = lower value.
Procedure, shortened: as §1

Row | Structure (SMILES) | outcome | max response
37 | Nc1ccccc1 | inactive | –
38 | CC(C)N(CCC(C(N)=O)(c1ccccc1)c1ccccn1)C(C)C (configuration not stated) | inactive | -27.6%
39 | C=C(C)[C@H]1CN[C@H](C(=O)O)[C@H]1CC(=O)O | inactive | –
40 | CN1C(=O)CCS(=O)(=O)C1c1ccc(Cl)cc1 (configuration not stated) | inactive | –
41 | CNC(C)(C)Cc1ccccc1 | inactive | –
42 | CC1(C)C(C=C(Cl)Cl)C1C(=O)OC(C#N)c1cccc(Oc2ccccc2)c1 (configuration not stated) | inactive | –
43 | O=C1c2ccccc2C(=O)c2ccccc21 | inactive | –
44 | O=C1c2ccccc2C(=O)C1C(=O)C(c1ccccc1)c1ccccc1 | inactive | –
45 | C[C@]12CC[C@@H]3c4ccc(OC(=O)N(CCCl)CCCl)cc4CC[C@H]3[C@@H]1CC[C@@H]2OP(=O)(O)O | inactive | 4.84%
46 | COC(=O)[C@@H](N)CCCN/C(N)=N/[N+](=O)[O-] | – | -19.5%
47 | CCC1(c2ccc(N)cc2)CCC(=O)NC1=O (configuration not stated) | – | 2.56% and -2.32%
48 | O=C(O)CCCc1ccc(N(CCCl)CCCl)cc1 | inactive | –
49 | NNc1ccccc1 | – | 1.05%
50 | CCc1cc2c(s1)-n1c(C)nnc1CN=C2c1ccccc1Cl | – | -1.07%
51 | NC(=O)c1cc([N+](=O)[O-])cc([N+](=O)[O-])c1 | – | 3.87%
52 | COP(=S)(OC)Oc1cc(Cl)c(Cl)cc1Cl | – | 4.52%
53 | c1ccc(CN2CCNCC2)cc1 | inactive | –
54 | C[N+]1(CCF)[C@@H]2CC[C@H]1CC(OC(=O)C(O)(c1ccccc1)c1ccccc1)C2 (some centres not stated) | inactive | –

Row | Structure (SMILES) | outcome | max response
55 | CCN(CCO)CCn1c(Cc2ccccc2)nc2c1c(=O)n(C)c(=O)n2C | inactive | –
56 | O=C(O)/C=C\C(=O)O | – | 1.05%
57 | CC(C)(C)NCC(O)c1cc(Cl)c(N)c(C(F)(F)F)c1 (configuration not stated) | – | -13.5%
58 | O=C1OC(c2ccc(O)c(S(=O)(=O)O)c2)(c2ccc(O)c(S(=O)(=O)O)c2)c2c(Br)c(Br)c(Br)c(Br)c21 | inactive | –
59 | C=CCN1C[C@H](C)N([C@H](c2ccc(C(=O)N(CC)CC)cc2)c2cccc(OC)c2)C[C@H]1C | inactive | –
60 | CCCCCCCCCC(=O)O[C@H]1CC[C@H]2[C@@H]3CCC4=CC(=O)CC[C@@H]4[C@H]3CC[C@]12C | – | 4.55%
61 | CCCCCN(C)CCC(O)(P(=O)(O)O)P(=O)(O)O | – | -1.92%
62 | CC(NC(C)(C)C)C(=O)c1cccc(Cl)c1 (configuration not stated) | inactive | -7.82%
63 | O=c1[nH]oc2c1CCNC2 | inactive | –
64 | CC(=O)OCC1=C(C(=O)O)N2C(=O)[C@@H](N)[C@H]2SC1 | – | -3.66% and 4.2%
65 | O=P1(N(CCCl)CCCl)NCCCO1 (configuration not stated) | inactive | -5.79%
66 | COc1ccc2c3c1O[C@H]1[C@H](O)CC[C@H]4[C@@H](C2)N(C)CC[C@@]341 | inactive | –
67 | CN1CC[C@]23c4c5ccc(O)c4O[C@H]2[C@@H](O)CC[C@H]3[C@H]1C5 | inactive | –
68 | COc1cc(OC)c(OC)cc1C=O | inactive | -4.25%
69 | Oc1ccc(Cl)cc1 | inactive | –
70 | CC(C)c1cccc(C(C)C)c1O | inactive | –
71 | CNCC(=O)c1ccc(O)c(O)c1 | inactive | –
72 | CCOC(=O)CC(SP(=S)(OC)OC)C(=O)OCC (configuration not stated) | – | -7.37% and 2.49%
